From PubChem BioAssay
NS3h inh CB: hepatitis C NS3 helicase inhibition, primary screen. NS3h Cy5-dT15 DNA binding, fluorescence polarization. inhibition, % at 100 µM. actives 1.6% (n = 16,000);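 active = inhibition above the average over every tested compound plus 3 SD, cut at about 40% in these data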
Cy5 interf NS3h: counter-screen for HCV NS3 helicase inhibitors: fluorescence interference; AID 720488; actives 6% (n = 16,000); Cy5-dT15 DNA with NS3h; actives lie on both sides; signal over control mean, under 1 quenches; fluorescence interference ratio at 100 µM;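 active = compound fluorescence over control fluorescence at most 0.8, a quencher, or at least a set upper limit, an enhancer; inactive = ratio between 0.8 and the set upper limit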
* hit, by the source's call. In the library only some 6.9% were active in any assay of this set; here they are far more common.

SMILES	NS3h inh CB	Cy5 interf NS3h
CCNC(=O)CC1S/C(=N/N=C\c2ccco2)NC1=O (configuration not stated)	-2	1.1
O=C(/C=C/c1ccccc1)NC(=S)Nc1cccc(Cl)c1	3	0.95
COC(=O)CNC(=O)C1COc2ccccc2O1 (configuration not stated)	6	1.2*
COc1cccc(/C=C2\SC(=S)N(c3cccc(C)c3)C2=O)c1	12	0.9
COC(=O)c1ccc(-n2c(C)cc(/C=C3\C(=O)NC(=O)N(c4ccc(OC)cc4)C3=O)c2C)cc1	5	0.99
O=C(CN1C(=O)/C(=C/c2cccc(Br)c2)SC1=S)Nc1cccc(C(=O)O)c1	39	0.76*
CS(=O)(=O)N(Cc1ccc(C(=O)NCCSc2ccccn2)cc1)c1ccccc1	18	1.1
CN(C)c1nc(-c2ccccc2)c(N)c(-c2ccccc2)n1	-16	0.91
CCc1nnc(NS(=O)(=O)c2ccc(N/C=C/C(=O)c3ccc(OC)cc3OC)cc2)s1	12	0.99
O=C1C(=O)N(c2nccs2)C(c2cccc(Br)c2)C1=C(O)c1ccc(Cl)cc1 (configuration not stated)	12	0.82
COc1ccccc1NS(=O)(=O)c1cccc2c1C(=O)c1ccccc1C2=O	16	0.99
CCc1ccc(CN2CCN(Cc3cc(OC)ccc3O)CC2)cc1	7	1
O=C(CN(c1cccc(Br)c1)S(=O)(=O)c1ccccc1)Nc1cccc2ccccc12	10	1
CCOC(=O)C1=C(O)/C(=C\c2ccccc2Cl)N=C1C	5	0.88
CCCc1cc(=O)n2[nH]c(-c3ccc(C)cc3)cc2n1	30	1.2*
O=C(c1cccc(C#Cc2ccccc2)c1)N1CCN(C/C=C/c2ccccc2)CC1	17	0.97
O=C(c1cc(N2CCCCC2)c(F)cc1[N+](=O)[O-])N1CCCCC1	-6	0.95
CCOc1ccc(NC(=S)NC(=O)/C=C/c2ccc(C)cc2)c([N+](=O)[O-])c1	12	0.93
CCOc1ccccc1NC(=O)CN(c1ccc(OC)cc1)S(C)(=O)=O	11	1.1
O=C(c1ccc(Cl)cc1)N1CCN=C1c1ccccc1	2	0.64*
COc1ccc(Cl)cc1NC(=O)c1nn2c(c1Cl)NC(c1cccs1)CC2C(F)(F)F (configuration not stated)	5	1.1
COc1ccc(NC(=O)CN(c2cccc(C(F)(F)F)c2)S(C)(=O)=O)c(OC)c1	9	0.98
Cc1cc(C)cc(N2C(=O)NC(=O)/C(=C\c3ccccc3C)C2=O)c1	-11	1.1
Cc1ccc(S(=O)(=O)C(CC(=O)c2ccc(Cl)cc2)c2ccccc2)cc1 (configuration not stated)	2	0.98
Cc1ccc(C(=O)N/C(=C\c2ccc(Cl)cc2)C(=O)NCC(C)C)cc1	41*	0.96
SMILES	NS3h inh CB	Cy5 interf NS3h
O=C1C2C3C=CC(CC3)C2C(=O)N1/N=C\c1cc([N+](=O)[O-])cc(Br)c1O (configuration not stated)	10	0.68*
COc1ccc(C2CC(C(F)(F)F)n3ncc(C(=O)Nc4ccccc4SC)c3N2)cc1 (configuration not stated)	8	1
O=C(NCCN1CCCC1=O)c1ccccc1	-1	1
C=CCc1ccccc1OCC(=O)N/N=C\c1cccc(I)c1	-5	1.1
CCCOC(=O)c1ccc(NC(=O)COc2ccc3ccccc3c2)cc1	8	1.1
Cc1ccc(NC(=S)NC(=O)/C=C/c2ccccc2)c(C)c1	26	0.96
Cc1ccc(S(=O)(=O)N2CCC(=O)C(C)C2)cc1 (configuration not stated)	17	0.74*
S=C(Nc1ccc2nc(-c3ccccc3)c(-c3ccccc3)nc2c1)N1CCN(c2ccccn2)CC1	10	0.95
Cc1ccc(C(=O)CSc2nc3ccccc3c(=O)n2-c2ccccc2)cc1	22	1
CCN(O)C(C)(C)/C(=N\O)c1ccccc1	5	1
CC(C)=C1C2C=CC1C1C(=O)N(c3ccc(Br)cc3[N+](=O)[O-])C(=O)C21 (configuration not stated)	3	1
CC(=O)Nc1ccc(Oc2ccc(C(=O)O)c(C(=O)O)c2)cc1	1	1
O=C(CCN1C(=O)c2ccccc2C1=O)Nc1ccccc1C(=O)N1CCCC1	3	0.7*
COc1ccc(N(CC(=O)Nc2cc(OC)ccc2OC)S(=O)(=O)c2ccc(OC)c(OC)c2)cc1	11	1.1
O=C1NC(=Nc2ccccc2)S/C1=C/c1ccc(O)cc1	8	1.3*
COc1ccc(NC(=O)c2cnn3c2NC(c2ccco2)CC3C(F)(F)F)c(OC)c1 (configuration not stated)	10	1
N/C(Cc1ccc(Cl)cc1)=N/OC(=O)c1ccc([N+](=O)[O-])cc1	-8	0.79*
COc1ccc(NC(=O)/C(=C/c2ccccc2Cl)NC(=O)c2ccc(C)cc2)cc1	-1	1.2
CN(C)/C=C/C=C1\CC(=O)N(c2ccccc2)C1=O	8	0.89
CCOc1ccccc1/C=C1/C(=O)NN(c2ccc(C)c(C)c2)C1=O	16	0.91
Cc1ccc(NC(=S)NC(=O)C(=O)Nc2ccccc2)cc1	10	0.72*
O=[N+]([O-])c1ccc2c(c1)S(=O)(=O)N=C2Nc1cccc(Cl)c1	-10	0.73*
O=C1NN=C2C3CCC4CC12CC1(C3)C(=O)NN=C41	6	0.74*
O=C(Nc1cccc(Cl)c1Cl)c1cc2nc(-c3ccc([N+](=O)[O-])cc3)cc(C(F)(F)F)n2n1	10	0.79*
CN(C)c1ccc(NC(=O)c2ccc(Cl)c([N+](=O)[O-])c2)cc1	44*	0.32*
SMILES	NS3h inh CB	Cy5 interf NS3h
CC(=O)CC(=O)NC(C)c1ccccc1 (configuration not stated)	3	0.97
O=[N+]([O-])c1cc(NS(=O)(=O)Cc2ccccc2)ccc1F	-2	0.63*
CC(=O)Nc1cccc(Oc2ccc3c(c2)C(=O)N(c2ccc(C)c(Cl)c2)C3=O)c1	-13	0.88
O=c1[nH]c(=O)n(Cc2ccccc2)c(O)c1C=C1C=CC=N1	11	0.77*
COC(=O)c1ccccc1NC(=O)CN(c1ccc(OC)c(Cl)c1)S(C)(=O)=O	18	1
Cc1nc(Nc2nc(O)cc(=O)[nH]2)nc2c(C)cccc12	-4	0.64*
O=C(CC1S/C(=N/N=C\c2ccccc2)NC1=O)Nc1ccccc1F (configuration not stated)	-8	1.2*
Cc1cc(C)n2nc(-c3cccc(F)c3)cc2n1	7	0.93
Cc1ccc(Cc2cnc(NC(=O)c3ccccc3)s2)cc1	20	0.98
CC(=O)N1C(=O)/C(=C2/SC(=Nc3ccc(Br)cc3)NC2=O)c2ccccc21	10	1.2*
O=C(Nc1ccc(NC(=O)c2cc([N+](=O)[O-])ccc2Cl)cc1)c1ccc(Br)cc1	18	0.54*
CCc1ccc(/C=C(/NC(C)=O)C(=O)O)s1	3	1
COc1ccc(NC(=O)CSc2ccncc2)c([N+](=O)[O-])c1	-1	0.64*
O=C(Cn1cnc([N+](=O)[O-])n1)Nc1ccc(F)cc1F	6	0.76*
COc1ccc(CCNC(=O)CN(c2cccc([N+](=O)[O-])c2)S(=O)(=O)c2ccccc2)cc1OC	14	1
O=C(c1coc2ccc(O)c(CN3CCCCC3)c12)C1CC1	2	1
COc1ccc(CC(=O)Nc2ccc(C)c(NC(=O)c3ccccc3)c2)cc1OC	-26	0.97
COc1cc(/C=C2\SC(N)=NC2=O)c([N+](=O)[O-])cc1OC	-15	0.77*
COc1ccccc1CNC(=O)C(=O)Nc1ccccc1C	3	1.1
